TrxR1 substrate: qHTS Assay for Substrates of Mammalian Selenoprotein Thioredoxin Reductase 1 (TrxR1): qHTS | Potency, µM (highest dose often 114 µM), inactives show at the highest dose activity change, negative = substrate turnover | hit rate 0.01% among 390,000 | purified TrxR1 substrate turnover, NADPH consumption readout; note: potency is the fitted concentration of half-maximal effect; nearly all actives have a fitted effect of over 50% in size
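Rat TrxR1, dispensed at 90 nM, was prereduced with 400 uM NADPH (final) for 5 min at ~22 deg C, then incubated with compound 15 min before 400 uM selenite. A first-read NADPH fluorescence drop versus no-compound background flagged substrates.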
TrxR1 inh: qHTS Assay for Inhibitors of Mammalian Selenoprotein Thioredoxin Reductase 1 (TrxR1): qHTS | recombinant rTrxR1, NADPH fluorescence consumption, selenite substrate | Potency, µM (top dose mostly 114 µM), inactives show top-dose activity change, negative = inhibition, actives largely listed as inhibitors | hit rate 1% among 390,000 | AID 588453, 2011; note: potency is the fitted concentration of half-maximal effect; nearly all actives have a fitted effect of over 65% in size
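Rat TrxR1 (90 nM in the dispensed reagent) was pre-reduced with 400 uM NADPH for 5 min at room temperature, then incubated with compound for 15 min. After 400 uM selenite was added, NADPH fluorescence (Ex 340/Em 450 nm) was followed for 8 min.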
PI4K2A block: qHTS for small molecular inhibitors of PI4K2A. purified PI4K2A, ADP-Glo luminescence, 1 h; stronger effect = lower value. hit rate 0.13% among 420,000. Phosphatidylinositol 4-kinase type 2-alpha (Homo sapiens), Q9BTU6. activity change, negative = inhibition, % at 76.9 µM. AID 1346378, 2018; in the data active = activity change below about -50%; inconclusive = mostly about -30% to -49%;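 note: -100% = wells without enzyme as full effect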
Target sequence (Q9BTU6 whole entry, looked up): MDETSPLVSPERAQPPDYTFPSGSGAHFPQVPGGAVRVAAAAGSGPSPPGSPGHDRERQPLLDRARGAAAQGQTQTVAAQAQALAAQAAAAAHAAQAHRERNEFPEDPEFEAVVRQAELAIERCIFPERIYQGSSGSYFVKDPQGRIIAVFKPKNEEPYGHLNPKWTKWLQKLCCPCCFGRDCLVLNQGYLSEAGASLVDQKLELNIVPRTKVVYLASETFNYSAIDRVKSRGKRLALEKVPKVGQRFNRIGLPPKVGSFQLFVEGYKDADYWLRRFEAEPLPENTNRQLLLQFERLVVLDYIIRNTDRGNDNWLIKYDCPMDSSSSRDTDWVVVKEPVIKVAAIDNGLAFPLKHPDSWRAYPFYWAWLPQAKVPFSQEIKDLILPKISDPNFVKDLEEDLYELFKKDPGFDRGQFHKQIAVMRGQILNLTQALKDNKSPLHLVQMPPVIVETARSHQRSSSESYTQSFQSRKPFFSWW
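Compounds are screened against recombinant PI4K2A using PI as substrate and ATP, the latter dispensed at 300 microM. Reactions run one hour at ambient temperature before ADP-Glo detection; full inhibition defined by wells lacking enzyme.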
GALK inh: qHTS Assay for Inhibitors of Human Galactokinase (GALK); hit rate 0.007% among 270,000; Purified GALK, Kinase-Glo residual ATP luminescence; Potency, µM (doses to about 57.5 µM), for inactives: at the highest dose activity change, negative = inhibition, most hits filed as inhibitors; P51570; note: potency is the fitted concentration of half-maximal effect
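ATP-depletion format; final 35 uM ATP, 100 uM D-galactose, 5 nM enzyme; pH 8.0 HEPES/Mg2+ buffer; 60 min RT; luminescence read 10 min after detection reagent.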
Active calls of the source: *; ? = inconclusive; . = not tested or not shown; [ ] = dose if it differs, or a comment. A selection: hits, their analogues and other compounds. The true share with any hit is near 1.1%. Unless noted, calls come from the whole dose curve; as a rule, active = well fitted curve in the direction sought with a large enough effect; inconclusive = small, poorly fitted or top-dose-only effect, or another doubt; inactive = no such curve, though single readings can be large; an effect the other way counts as inactive or inconclusive. Unless noted, % is set by controls: 0 for no effect and ±100 for the full control effect.

SMILES	TrxR1 substrate	TrxR1 inh	PI4K2A block	GALK inh
COc1ccc(C(=O)O/N=C(\C)c2ccccc2)cc1	-4%	-8%	-95*	24%
Cc1cc(C)c2sc(N(CCN(C)C)C(=O)CCS(=O)(=O)c3ccccc3)nc2c1	-1%	?	-3	-7%
Cc1nc(-c2ccc(C(=O)Nc3ccc(F)cc3)cc2)cs1	12%	26%	?	2%
Cc1cc(SC#N)cc(C)c1NC(=O)CCl	-7%	50µM*	-24	0%
O=c1c2[nH]c3ccccc3c2nc2n1CCS2	-1%[57.1 µM]	31%[57.1 µM]	0	5%
COC1=C(OC)C(=O)c2ccccc2C1=O	24%[57.1 µM]	12%[57.1 µM]	-24	.
CCCCOC(=O)CC(CC(=O)OCCCC)(OC(C)=O)C(=O)OCCCC	.	.	-1	.
CCC1CN(C(=O)Nc2cccc3c2CCCC3)c2cc(C)ccc2O1 (stereo not given)	-1%	1%	3	.
COc1ccc(/C=C2\Oc3cc(OCC(=O)N4CCC[C@H]4CO)ccc3C2=O)c(OC)c1	-3%	-12%[57.1 µM]	3	.
CSc1oc(-c2ccc(F)cc2)nc1S(=O)(=O)c1ccccc1	-4%	13%	0	1%
Nn1c(SCC(=O)Nc2nccs2)nnc1-c1cc(-c2ccc(F)cc2)n[nH]1	.	.	-3	.
COc1ccc(NC(=O)CCC(=O)c2cccs2)cc1Cl	7%	26%	4	-1%
CCOc1ccccc1NC(=O)CN1C(=O)CC(c2ccco2)Sc2ccccc21 (stereo not given)	-5%	-2%	8	.
Cc1ccc(NC(=O)c2ccc(=O)n(Cc3ccccc3C)c2)c(C)c1	-2%[57.1 µM]	14%[57.1 µM]	-6	.
COc1cc(/C=C(/C(=O)c2cccs2)c2nc3ccccc3[nH]2)cc(OC)c1O	-16%	56µM*	-16	-5%
CCOC(=O)c1c(-c2ccc(Br)cc2)csc1NC(=O)c1ccc(C(C)(C)C)cc1	-2%	-12%	-1	.
COc1cccc(/C=N/NC(=O)c2ccncc2)c1OC(=O)c1ccc(Br)cc1	-3%	14%	-3	8%
COc1cc(OC)c(OC)cc1/C=C/c1nc2ccccc2o1	10%	14%	.	.
CC(NC(=O)/C=C/c1ccco1)c1nc2ccccc2n1Cc1cccc(Cl)c1 (stereo not given)	-3%	14µM*	-1	1%
COC(=O)CSc1nc(SC)nc2c1sc1nc(-c3ccco3)c3c(c12)CC(C)(C)OC3	0%	15%	4	.
CC(C)(C)c1ccc(-n2nc(C#N)c(Cl)cc2=O)cc1	4%[57.1 µM]	16µM*	52	-11%
CC(=O)c1cccc(-n2c(CCC(=O)O)ccc2-c2cccs2)c1	14%[57.1 µM]	?	1	-3%
Cc1ccc(CCNC(=O)CS(=O)Cc2nc(-c3ccccc3F)oc2C)cc1 (stereo not given)	2%	32µM*	1	5%
O=C(NC(=S)Nc1ccccc1)c1cccs1	4%	50µM*	0	0%
CC(C)(C)NC(=O)CC1C[C@H](C(=O)N2CCCCC2)[C@@]2(C)c3[nH]c4ccccc4c3CCN2C1=O (stereo not given in full)	2%	16%	-59*	.
SMILES	TrxR1 substrate	TrxR1 inh	PI4K2A block	GALK inh
COC(=O)CS(=O)(=O)c1nnc([C@H](Cc2ccccc2)NC(=O)OC(C)(C)C)o1	1%	1.3µM*	38	4%
COCCn1c(SCC(=O)N2CCCCC2)nc2ccccc2c1=O	-5%	4%	-65*	-1%
O=C(O)/C=C/c1ccc([N+](=O)[O-])o1	-1%[57.1 µM]	10µM*	0	10%
O=C(C[n+]1cccc(Br)c1)c1ccc(I)cc1	-1%	-11%	.	.
CCOc1ccc(NC(=O)C(c2ccccn2)N(C(=O)CCl)c2ccc(OCC)cc2)cc1 (stereo not given)	-6%	79µM*	-7	1%
CCCCCCCCCCCCCCCC[n+]1ccc(C)cc1	-10%	-29%	.	.
Cc1cc(OCCOCC[N+](C)(C)Cc2ccccc2)ccc1C(C)(C)CC(C)(C)C	.	.	-2	.
CCSC1(SCC)N=C(N)C2(C#N)C(c3ccc(F)cc3)C12C#N (stereo not given)	-13%	32µM*	-18	-3%
COc1ccc(C(=O)NC(=S)Nc2cccnc2)cc1[N+](=O)[O-]	-3%	10µM*	2	10%
COc1cc(C2SC[C@H]3C(=O)N(c4ccccc4)C(=O)N23)cc(OC)c1OC (stereo not given in full)	-2%	79µM*	-4	.
CCOc1ccc(NC(=O)c2c(C)oc3nc(C)nc(N4CCOCC4)c23)cc1	-6%	10%	2	.
Cc1cccc(N2C(=O)C(Cl)=C(Nc3c(C)n(C)n(-c4ccccc4)c3=O)C2=O)c1C	6%	22µM*	-12	1%
Cc1oc(=O)c(NC(=O)c2ccccc2)cc1C(N)=O	2%[57.1 µM]	7%[57.1 µM]	-3	10%
Cc1coc2cc3oc(=O)c(CC(=O)N4CCCCC4)c(C)c3cc12	2%	7%	-1	.
Cc1nc(=S)c2ccccc2[nH]1	-7%	-25%	1	1%
COc1cc(/C=C/C(=O)c2ccccc2O)cc(OC)c1OC	-10%	50µM*	-2	-5%
O=[N+]([O-])c1ccc(/C=N/N=C/c2ccc([N+](=O)[O-])o2)o1	4%[57.1 µM]	2.5µM*	-1	0%
Cc1cccc(NC(=O)/C(=C\c2ccco2)NC(=O)c2cccs2)c1	-7%	40µM*	-8	.
Cc1oc2ccc(O)c(CN(C)Cc3ccccc3)c2c1C(=O)Nc1cccc(Cl)c1C	5%	-1%	1	.
O=C(Oc1ccc([N+](=O)[O-])cc1)c1cncc(Br)c1	4%	18µM*	5	1%
